Laboratory results taken from the supplement of paper PMC10127200.
Where a name gives a salt, the structure may show the parent alone.

Key:
Assay in all cases: Euclidean distance of Cell Painting phenotypic profile (signed KS, 77 features) to DMSO centroid (dimensionless distance); 5 or 10 uM (library dependent); higher = stronger phenotypic change vs DMSO (phenoactivity)
Details in all cases: 48 h
786-O = tested on: 786-O
In short: (§1)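 Harmony extracted 77 features from 20X confocal images (9 fields/well) of stained cells, scoring each as a signed Kolmogorov-Smirnov statistic against same-plate vehicle wells. The cells, five cancer lines and a healthy fibroblast line, had received library compounds for 48 h at 10 or 5 uM depending on library, with 0.1% DMSO final. Phenoactivity is the Euclidean distance from each plate-position-corrected, correlation-weighted, top-dose replicate-averaged profile to the median vehicle profile.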

A549 = tested on: A549
In short: as §1

DU145 = tested on: DU145
In short: as §1

FB = tested on: FB
In short: as §1

HEPG2 = tested on: HEPG2
In short: as §1

OVCAR4 = tested on: OVCAR4
In short: as §1

S=c1nc[nH]c2nc[nH]c12 [6-Mercaptopurine (6-MP) Monohydrate]
Euclidean distance (786-O): 1.29
Euclidean distance (A549): 0.49
Euclidean distance (DU145): 0.673
Euclidean distance (FB): 0.989
Euclidean distance (HEPG2): 1.81
Euclidean distance (OVCAR4): 0.591

COc1cccc2c1C(=O)c1c(O)c3c(c(O)c1C2=O)C[C@@](O)(C(=O)CO)C[C@@H]3O[C@H]1C[C@H](N)[C@@H](O)[C@H](C)O1 [Epirubicin HCl]
Euclidean distance (786-O): 3.54
Euclidean distance (A549): 4.33
Euclidean distance (DU145): 3.92
Euclidean distance (FB): 5.12
Euclidean distance (HEPG2): 4.78
Euclidean distance (OVCAR4): 4.83

Cc1c(OCC(F)(F)F)ccnc1C[S@@+]([O-])c1nc2ccccc2[nH]1 [Dexlansoprazole]
Euclidean distance (786-O): 0.708
Euclidean distance (A549): 0.614
Euclidean distance (DU145): 0.925
Euclidean distance (FB): 1.52
Euclidean distance (HEPG2): 0.629
Euclidean distance (OVCAR4): 1.1

Cc1c(N(C)C)c(=O)n(-c2ccccc2)n1C [Amidopyrine]
Euclidean distance (786-O): 1.3
Euclidean distance (A549): 0.92
Euclidean distance (DU145): 0.804
Euclidean distance (FB): 1.15
Euclidean distance (HEPG2): 1.63
Euclidean distance (OVCAR4): 1.17

COc1ccc(NC(=O)c2ccc(C(=N)N(C)C)cc2)c(C(=O)Nc2ccc(Cl)cn2)c1 [Betrixaban]
Euclidean distance (786-O): 1.22
Euclidean distance (A549): 0.664
Euclidean distance (DU145): 0.647
Euclidean distance (FB): 0.875
Euclidean distance (HEPG2): 0.841
Euclidean distance (OVCAR4): 0.904

CNC(=O)c1ccc(C)c(-n2c(C)cc(OCc3ccc(F)cc3F)c(Br)c2=O)c1
Euclidean distance (786-O): 1.33
Euclidean distance (A549): 1.29
Euclidean distance (DU145): 0.844
Euclidean distance (FB): 1.55
Euclidean distance (HEPG2): 1.94
Euclidean distance (OVCAR4): 1.07

Cc1c(Cl)cccc1Nc1ncccc1C(=O)O [Clonixin]
Euclidean distance (786-O): 0.846
Euclidean distance (A549): 1.1
Euclidean distance (DU145): 1.6
Euclidean distance (FB): 1.11
Euclidean distance (HEPG2): 0.606
Euclidean distance (OVCAR4): 0.98

O=c1[nH]c2ccccc2n1CCN1CCN(c2cccc(C(F)(F)F)c2)CC1 [Flibanserin]
Euclidean distance (786-O): 1.14
Euclidean distance (A549): 1.22
Euclidean distance (DU145): 0.833
Euclidean distance (FB): 1.07
Euclidean distance (HEPG2): 0.806
Euclidean distance (OVCAR4): 1.35

Nc1nc(OCc2ccccc2)c2nc[nH]c2n1 [O6-Benzylguanine]
Euclidean distance (786-O): 1.02
Euclidean distance (A549): 0.825
Euclidean distance (DU145): 0.926
Euclidean distance (FB): 1.41
Euclidean distance (HEPG2): 0.548
Euclidean distance (OVCAR4): 0.833

O=C(c1c(F)ccc(NS(=O)(=O)N2CC[C@@H](F)C2)c1F)c1c[nH]c2ncc(-c3cnc(C4CC4)nc3)cc12
Euclidean distance (786-O): 1.42
Euclidean distance (A549): 1.86
Euclidean distance (DU145): 2.02
Euclidean distance (FB): 2.6
Euclidean distance (HEPG2): 1.2
Euclidean distance (OVCAR4): 1.44

O=C1NS(=O)(=O)c2ccccc21 [Saccharin]
Euclidean distance (786-O): 1.09
Euclidean distance (A549): 0.449
Euclidean distance (DU145): 0.729
Euclidean distance (FB): 0.738
Euclidean distance (HEPG2): 0.461
Euclidean distance (OVCAR4): 0.73

CCN1CCN(C(=O)N[C@@H](C(=O)N[C@@H]2C(=O)N3[C@@H]2SC(C)(C)[C@@H]3C(=O)O)c2ccccc2)C(=O)C1=O [Piperacillin Sodium]
Euclidean distance (786-O): 1.11
Euclidean distance (A549): 0.62
Euclidean distance (DU145): 0.884
Euclidean distance (FB): 1.1
Euclidean distance (HEPG2): 0.514
Euclidean distance (OVCAR4): 1.25

Cc1ccc(-c2c(-c3nn(C)c4ncnc(N5CC[C@H](N6CCCCC6)C5)c34)cnn2C)cc1
Euclidean distance (786-O): 0.748
Euclidean distance (A549): 0.927
Euclidean distance (DU145): 0.814
Euclidean distance (FB): 1.22
Euclidean distance (HEPG2): 0.843
Euclidean distance (OVCAR4): 1.27

C[C@@H](C(=O)Nc1ccc(Cl)cc1)C1CCC(c2ccnc3ccc(F)cc23)CC1 (stereo partly specified)
Euclidean distance (786-O): 1.84
Euclidean distance (A549): 2.05
Euclidean distance (DU145): 1.38
Euclidean distance (FB): 1.29
Euclidean distance (HEPG2): 1.93
Euclidean distance (OVCAR4): 1.69

Clc1ccc(CCCOCCCN2CCCCC2)cc1 [Pitolisant hydrochloride]
Euclidean distance (786-O): 0.716
Euclidean distance (A549): 0.836
Euclidean distance (DU145): 0.816
Euclidean distance (FB): 0.98
Euclidean distance (HEPG2): 0.955
Euclidean distance (OVCAR4): 0.758

CC(=O)OC(C)C[N+](C)(C)C (stereo unspecified) [Methacholine chloride]
Euclidean distance (786-O): 0.977
Euclidean distance (A549): 1.02
Euclidean distance (DU145): 1.24
Euclidean distance (FB): 0.67
Euclidean distance (HEPG2): 0.576
Euclidean distance (OVCAR4): 1.45

COc1cc2c3cc1Oc1c(OC)c(OC)cc4c1[C@@H](Cc1ccc(O)c(c1)Oc1ccc(cc1)C[C@@H]3N(C)CC2)N(C)CC4 [Berbamine]
Euclidean distance (786-O): 2.93
Euclidean distance (A549): 3.17
Euclidean distance (DU145): 2.1
Euclidean distance (FB): 3.91
Euclidean distance (HEPG2): 2.29
Euclidean distance (OVCAR4): 2.64

CCc1cncnc1N1CCN(Cc2nc3ccc(C(F)(F)F)cc3[nH]2)CC1
Euclidean distance (786-O): 1.03
Euclidean distance (A549): 0.742
Euclidean distance (DU145): 0.956
Euclidean distance (FB): 1.1
Euclidean distance (HEPG2): 0.883
Euclidean distance (OVCAR4): 1.13

COc1cc(Nc2ncc(F)c(Nc3ccc4c(n3)NC(=O)C(C)(C)O4)n2)cc(OC)c1OC
Euclidean distance (786-O): 1.65
Euclidean distance (A549): 3.73
Euclidean distance (DU145): 2.9
Euclidean distance (FB): 3.35
Euclidean distance (HEPG2): 1.78
Euclidean distance (OVCAR4): 2.24

CCCC(CCC)C(N)=O [Valpromide]
Euclidean distance (786-O): 0.509
Euclidean distance (A549): 1.08
Euclidean distance (DU145): 1
Euclidean distance (FB): 1.42
Euclidean distance (HEPG2): 0.77
Euclidean distance (OVCAR4): 1.44

CC[C@H]1OC(=O)[C@H](C)[C@@H](O[C@H]2C[C@@](C)(OC)[C@@H](O)[C@H](C)O2)[C@H](C)[C@@H](O[C@@H]2O[C@H](C)C[C@H](N(C)C)[C@H]2O)[C@](C)(O)C[C@@H](C)CN[C@H](C)[C@@H](O)[C@]1(C)O [Azathramycin]
Euclidean distance (786-O): 1.51
Euclidean distance (A549): 0.559
Euclidean distance (DU145): 0.734
Euclidean distance (FB): 0.693
Euclidean distance (HEPG2): 1.08
Euclidean distance (OVCAR4): 0.873

CS(=O)(=O)n1cc2c(n1)CN([C@H]1CO[C@H](c3cc(F)ccc3F)[C@@H](N)C1)C2 [Omarigliptin (MK-3102)]
Euclidean distance (786-O): 1.02
Euclidean distance (A549): 2.02
Euclidean distance (DU145): 1.89
Euclidean distance (FB): 1.7
Euclidean distance (HEPG2): 2.25
Euclidean distance (OVCAR4): 2.16

COc1cc2ncnc(Oc3cccc(NC(=O)Nc4cc(C(C)(C)C(F)(F)F)on4)c3)c2cc1OC
Euclidean distance (786-O): 0.889
Euclidean distance (A549): 2.41
Euclidean distance (DU145): 1.19
Euclidean distance (FB): 1.02
Euclidean distance (HEPG2): 0.923
Euclidean distance (OVCAR4): 1.88

Cc1cc(C)nc(NS(=O)(=O)c2ccc(NC(=S)NC(=O)COc3ccc(Br)cc3Cl)cc2)n1
Euclidean distance (786-O): 0.465
Euclidean distance (A549): 0.727
Euclidean distance (DU145): 0.713
Euclidean distance (FB): 0.857
Euclidean distance (HEPG2): 2.1
Euclidean distance (OVCAR4): 0.759

CC(C)OC(=O)CCC/C=C\C[C@@H]1[C@@H](/C=C/[C@@H](O)COc2cccc(C(F)(F)F)c2)[C@H](O)C[C@@H]1O [Travoprost]
Euclidean distance (786-O): 0.945
Euclidean distance (A549): 0.886
Euclidean distance (DU145): 0.732
Euclidean distance (FB): 1.11
Euclidean distance (HEPG2): 1.07
Euclidean distance (OVCAR4): 1.25

CCCCCOc1ccc(-c2ccc(-c3ccc(C(=O)N[C@H]4C[C@@H](O)[C@@H](O)NC(=O)[C@@H]5[C@@H](O)[C@@H](C)CN5C(=O)[C@H]([C@@H](C)O)NC(=O)[C@H]([C@H](O)[C@@H](O)c5ccc(O)cc5)NC(=O)[C@@H]5C[C@@H](O)CN5C(=O)[C@H]([C@@H](C)O)NC4=O)cc3)cc2)cc1
Euclidean distance (786-O): 0.818
Euclidean distance (A549): 0.702
Euclidean distance (DU145): 1.21
Euclidean distance (FB): 0.749
Euclidean distance (HEPG2): 1.21
Euclidean distance (OVCAR4): 1.01
